The results in this text go back to PubChem BioAssay (Tox21).

“And” between values parts separate entries of the source, which are not always exact repeats. Equal values may be shown once. Records with an inconclusive call do not appear. Entries that show only a call come without a potency. More than one record can exist for a structure, and the calls need not agree. The source made the active and inactive calls. The call rests on the fitted dose curve; in most records, active means well fitted curve in the direction sought with a large enough effect in the repeat runs; inconclusive means weak or mixed curves; inactive means no such curve, though single readings can be large; an effect the other way counts as inactive or inconclusive.

Aromatase (Homo sapiens), sequence (P11511 whole entry, looked up): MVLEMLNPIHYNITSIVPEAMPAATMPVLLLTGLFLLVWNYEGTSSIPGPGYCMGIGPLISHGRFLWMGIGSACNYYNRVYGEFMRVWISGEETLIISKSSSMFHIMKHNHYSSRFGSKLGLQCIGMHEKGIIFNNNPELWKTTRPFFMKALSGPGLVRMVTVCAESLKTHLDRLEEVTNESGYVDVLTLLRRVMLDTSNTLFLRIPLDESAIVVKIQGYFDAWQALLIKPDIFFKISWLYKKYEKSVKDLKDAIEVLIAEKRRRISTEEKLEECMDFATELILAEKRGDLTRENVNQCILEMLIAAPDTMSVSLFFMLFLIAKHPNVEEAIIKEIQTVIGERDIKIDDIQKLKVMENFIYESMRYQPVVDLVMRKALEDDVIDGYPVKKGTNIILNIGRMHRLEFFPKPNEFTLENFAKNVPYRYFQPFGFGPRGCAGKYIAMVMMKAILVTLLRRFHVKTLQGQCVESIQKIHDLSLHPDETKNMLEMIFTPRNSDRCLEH

The first assay has as its target Aromatase (Homo sapiens) (UniProt P11511). The assay can be described thus: qHTS assay to identify aromatase inhibitors (AID 743083). Further: nearly all actives have a fitted effect of over 55% in size. The conditions noted are these: MCF-7 aro ERE, testosterone-driven ERE luciferase, 24 h; series mostly up to 70.3 µM; activity, negative = inhibition: at the top concentration. A general note: In qHTS, concentration-response curves come from the screen itself.
Regarding `C=C1C2CCC(C2)C1(C)C` (configuration not stated), the Potency result was “inactive”.

As to `CCOC(=O)[C@H](CCc1ccccc1)N[C@@H](C)C(=O)N1Cc2ccccc2C[C@H]1C(=O)O`, the Potency result is “inactive”.

`C=C(C)C(=O)OCCCCCCCCCCCC`: the Potency entry was “inactive”.

As to `OC1CCCC1`, the Potency result is “inactive”.

For the compound `COCC(C)O` (configuration not stated), the Potency result was “inactive”.

As to `Cc1ccc(C)c(C)c1`, the Potency result was “inactive”.

With `O=Nc1ccc(O)cc1`, the Potency entry was “inactive”.

On to `OCCOCCOCCOCCO`, for which the Potency entry is “inactive”.

On to `CCCCOCCOCCOC(=O)CCCCC(=O)OCCOCCOCCCC`, for which the Potency entry is “inactive”.

For `CC[Si](OC(C)=O)(OC(C)=O)OC(C)=O`, the Potency result is “inactive”.

On to `OC[C@@H](O)[C@H](O)[C@H](O)[C@@H](O)CO`, for which the Potency result was “inactive”.

Test system in another assay: not listed separately
Nature of the assay: qHTS assay to identify aromatase inhibitors - cell viability counter screen (AID 743084).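 Further: cells stimulated with testosterone during compound exposure; nearly all actives have a fitted effect of over 55% in size.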 Further: potency means the concentration at half of the fitted maximal effect. The note with it: MCF-7 aro ERE viability, CellTiter-Fluor, 24 h; series mostly up to 70.3 µM; activity change, negative = cytotoxicity: at the top concentration.
Turning to `Cn1c([N+](=O)[O-])cnc1COC(N)=O`, the Potency result is “inactive”.

As for `CC(C)Cc1ccccc1`, the Potency result was “inactive”.

For `O=[N+]([O-])C(CO)(CO)CO`, the Potency result was “inactive”.

For `O=S(=O)(O)CCS`, the Potency entry is “inactive”.

As to `OC[C@@H](O)[C@@H](O)[C@H](O)[C@@H](O)CO`, the Potency entry was “inactive”.

Consider `CC1Cc2ccccc2N1NC(=O)c1ccc(Cl)c(S(N)(=O)=O)c1` (configuration not stated), for which the Potency result was “inactive”.

Regarding `COC(=O)c1ccccc1O`, the Potency entry is “inactive”.

For the compound `COC(=O)c1ccc(C(=O)OC)cc1`, the Potency entry was “inactive”.

With `c1ccc2ccccc2c1`, the Potency result is “inactive”.

Turning to `CC(C)(CO)COC(=O)C(C)(C)CO`, the Potency result is “inactive”.

On to `O=[N+]([O-])c1cccc(Cl)c1`, for which the Potency entry was “inactive”.

Consider `CC1COc2ccccc2N1C(=O)C(Cl)Cl` (configuration not stated), for which the Potency is 27.3 µM (active).

Take `CCCCCCCCC`: the Potency result is “inactive”.

`Cc1cc(=O)[nH]c(C(C)C)n1`: the Potency result is “inactive”.

For the compound `Nc1c(S(=O)(=O)O)cc(Br)c2c1C(=O)c1ccccc1C2=O`, the Potency was 34.4 µM (active).

For the compound `Nc1cc(-c2ccncc2)c[nH]c1=O`, the Potency result was “inactive”.

In the case of `CCCCOCCO`, the Potency entry was “inactive”.

As to `CC(=O)Nc1ccc(C(=O)O)cc1`, the Potency result was “inactive”.

Regarding `COCC(=O)O`, the Potency entry was “inactive”.

Take `C=CC(=O)OCCCCCCCC(C)C`: the Potency entry was “inactive”.

Take `CCCCCCCCCCCCOCC1CO1` (configuration not stated): the Potency entry is “inactive”.

On to `CCC(C)C=O` (configuration not stated), for which the Potency entry is “inactive”.

As to `O=S(=O)(O)c1cc(S(=O)(=O)O)c2c(N=Nc3ccccc3)c(O)ccc2c1`, the Potency is 24.4 µM (active) and 27.3 µM (active).

For the compound `CC1(C)CC(N=C=O)CC(C)(CN=C=O)C1` (configuration not stated), the Potency result was “inactive”.

Regarding `Clc1cc(Cl)c(Cl)cc1Cl`, the Potency entry was “inactive”.

On to `O=C(Cl)c1c(Cl)c(Cl)c(C(=O)Cl)c(Cl)c1Cl`, for which the Potency entry is “inactive”.

For the compound `CS(=O)(=O)c1ccc([C@@H](O)[C@@H](CO)NC(=O)C(Cl)Cl)cc1`, the Potency entry was “inactive”.

Consider `C=C1C2CCC(C2)C1(C)C` (configuration not stated), for which the Potency entry was “inactive”.

As for `CCOC(=O)[C@H](CCc1ccccc1)N[C@@H](C)C(=O)N1Cc2ccccc2C[C@H]1C(=O)O`, the “activity change, negative = cytotoxicity” value is 22.6% (inactive).

As to `C=C(C)C(=O)OCCCCCCCCCCCC`, the Potency result was “inactive”.

On to `OC1CCCC1`, for which the Potency result was “inactive”.

As for `COCC(C)O` (configuration not stated), the “activity change, negative = cytotoxicity” value is 19% (inactive).

Consider `Cc1ccc(C)c(C)c1`, for which the Potency entry was “inactive”.

On to `O=Nc1ccc(O)cc1`, for which the “activity change, negative = cytotoxicity” value is -0.536% (inactive).

For the compound `OCCOCCOCCOCCO`, the Potency result was “inactive”.

For `CCCCOCCOCCOC(=O)CCCCC(=O)OCCOCCOCCCC`, the Potency entry is “inactive”.

Consider `CC[Si](OC(C)=O)(OC(C)=O)OC(C)=O`, for which the Potency result was “inactive”.

On to `OC[C@@H](O)[C@H](O)[C@H](O)[C@@H](O)CO`, for which the Potency entry is “inactive”.

The next assay deals with Aryl hydrocarbon receptor (Homo sapiens) (UniProt P35869). The assay can be described thus: qHTS assay to identify small molecule that activate the aryl hydrocarbon receptor (AhR) signaling pathway (AID 743085). Further: nearly all actives have a fitted effect of over 15% in size. Further: potency means the concentration at half of the fitted maximal effect.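 On activation: HG2L7.5c1 human HepG2 liver cells with stably integrated DRE-driven firefly reporter.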 The note with it: HepG2 AhR-luc (HG2L7.5c1), luciferase, 24 h; series mostly up to 70.3 µM; activation: at the top concentration. An outline of the steps: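 Luminescence read-out: ONE-Glo reagent, 30 min at room temperature, in HG2L7.5c1 HepG2 reporter cells treated 24 h at 37C. Viability was measured beforehand by CellTiter-Fluor fluorescence after 30 min at 37C.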
Aryl hydrocarbon receptor (Homo sapiens), sequence (P35869 whole entry, looked up): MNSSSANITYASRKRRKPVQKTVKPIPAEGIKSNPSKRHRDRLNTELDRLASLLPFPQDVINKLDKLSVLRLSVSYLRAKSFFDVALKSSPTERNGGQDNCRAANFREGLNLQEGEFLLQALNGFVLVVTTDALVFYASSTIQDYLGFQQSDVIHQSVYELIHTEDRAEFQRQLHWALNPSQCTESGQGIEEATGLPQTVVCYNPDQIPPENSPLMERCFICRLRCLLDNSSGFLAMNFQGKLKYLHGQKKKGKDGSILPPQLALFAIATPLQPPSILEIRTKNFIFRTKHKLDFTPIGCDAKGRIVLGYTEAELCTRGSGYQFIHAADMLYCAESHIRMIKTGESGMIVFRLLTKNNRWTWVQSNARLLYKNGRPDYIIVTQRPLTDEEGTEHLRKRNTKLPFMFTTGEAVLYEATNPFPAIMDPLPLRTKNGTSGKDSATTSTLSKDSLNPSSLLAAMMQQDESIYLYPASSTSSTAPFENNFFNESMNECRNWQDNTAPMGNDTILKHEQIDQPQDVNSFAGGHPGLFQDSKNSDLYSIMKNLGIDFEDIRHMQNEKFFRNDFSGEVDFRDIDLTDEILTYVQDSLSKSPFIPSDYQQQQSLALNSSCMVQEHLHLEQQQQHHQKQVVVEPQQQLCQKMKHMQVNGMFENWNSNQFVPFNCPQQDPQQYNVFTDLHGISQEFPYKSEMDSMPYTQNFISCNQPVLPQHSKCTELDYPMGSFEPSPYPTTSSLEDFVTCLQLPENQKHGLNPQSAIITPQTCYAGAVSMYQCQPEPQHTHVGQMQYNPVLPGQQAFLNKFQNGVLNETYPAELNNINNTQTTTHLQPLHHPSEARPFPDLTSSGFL
Turning to `Cn1c([N+](=O)[O-])cnc1COC(N)=O`, the Potency result is “inactive”.

As for `CC(C)Cc1ccccc1`, the Potency result is “inactive”.

`O=[N+]([O-])C(CO)(CO)CO`: the Potency result was “inactive”.

With `O=S(=O)(O)CCS`, the Potency entry is “inactive”.

Take `OC[C@@H](O)[C@@H](O)[C@H](O)[C@@H](O)CO`: the Potency entry was “inactive”.

`CC1Cc2ccccc2N1NC(=O)c1ccc(Cl)c(S(N)(=O)=O)c1` (configuration not stated): the Potency result was “inactive”.

For the compound `COC(=O)c1ccccc1O`, the Potency entry was “inactive”.

Turning to `COC(=O)c1ccc(C(=O)OC)cc1`, the Potency entry was “inactive”.

Turning to `c1ccc2ccccc2c1`, the Potency result is “inactive”.

For the compound `CC(C)(CO)COC(=O)C(C)(C)CO`, the Potency result is “inactive”.

Regarding `O=[N+]([O-])c1cccc(Cl)c1`, the Potency entry was “inactive”.

Turning to `CC1COc2ccccc2N1C(=O)C(Cl)Cl` (configuration not stated), the Potency is 17.2 µM (active) and inactive.

Regarding `CCCCCCCCC`, the “activation” value is 5.39% [at 95 µM] (inactive).

For the compound `Cc1cc(=O)[nH]c(C(C)C)n1`, the Potency result is “inactive”.

`Nc1c(S(=O)(=O)O)cc(Br)c2c1C(=O)c1ccccc1C2=O`: the Potency was 31.3 µM (active) and 30.6 µM (active).

As to `Nc1cc(-c2ccncc2)c[nH]c1=O`, the Potency entry is “inactive”.

Turning to `CCCCOCCO`, the “activation” value is -0.473% (inactive).

Consider `CC(=O)Nc1ccc(C(=O)O)cc1`, for which the Potency result is “inactive”.

Turning to `COCC(=O)O`, the Potency entry is “inactive”.

In the case of `C=CC(=O)OCCCCCCCC(C)C`, the “activation” value was 1.32% (inactive).

For the compound `CCCCCCCCCCCCOCC1CO1` (configuration not stated), the Potency entry was “inactive”.

As for `CCC(C)C=O` (configuration not stated), the Potency result is “inactive”.

As for `O=S(=O)(O)c1cc(S(=O)(=O)O)c2c(N=Nc3ccccc3)c(O)ccc2c1`, the Potency result is “inactive”.

Consider `CC1(C)CC(N=C=O)CC(C)(CN=C=O)C1` (configuration not stated), for which the Potency result is “inactive”.

As for `Clc1cc(Cl)c(Cl)cc1Cl`, the “activation” value is -0.583% (inactive).

As to `O=C(Cl)c1c(Cl)c(Cl)c(C(=O)Cl)c(Cl)c1Cl`, the Potency result was “inactive”.

Regarding `CS(=O)(=O)c1ccc([C@@H](O)[C@@H](CO)NC(=O)C(Cl)Cl)cc1`, the Potency result is “inactive”.

In the case of `C=C1C2CCC(C2)C1(C)C` (configuration not stated), the Potency entry is “inactive”.

Take `CCOC(=O)[C@H](CCc1ccccc1)N[C@@H](C)C(=O)N1Cc2ccccc2C[C@H]1C(=O)O`: the Potency was 6.16 µM (active).

For `C=C(C)C(=O)OCCCCCCCCCCCC`, the Potency entry was “inactive”.

Regarding `OC1CCCC1`, the Potency result was “inactive”.

Turning to `COCC(C)O` (configuration not stated), the “activation” value was 0.226% (inactive).

Regarding `Cc1ccc(C)c(C)c1`, the “activation” value was -0.571% [at 95 µM] (inactive).

Take `O=Nc1ccc(O)cc1`: the Potency was 53.2 µM (active) and inactive.

Consider `OCCOCCOCCOCCO`, for which the Potency entry was “inactive”.

For `CCCCOCCOCCOC(=O)CCCCC(=O)OCCOCCOCCCC`, the Potency entry is “inactive”.

As to `CC[Si](OC(C)=O)(OC(C)=O)OC(C)=O`, the “activation” value was -0.756% (inactive).

`OC[C@@H](O)[C@H](O)[C@H](O)[C@@H](O)CO`: the Potency entry is “inactive”.
